# In the supplement of paper PMC10732440:
# ± gives the standard deviation of the averaged measurements.
# Test system: Caenorhabditis elegans N2 infected with Nematocida parisii ERTm1
# Experiment: progeny production relative to DMSO uninfected control; higher = more progeny despite microsporidia infection (inhibition of infection with low host toxicity)
# Conditions: infection time 6 days; 40 µM
# How it was run: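 Bleach-synchronised wild-type C. elegans L1 larvae (100 per well) were placed in 96-well plates with K-medium, E. coli OP50 and 15,000 N. parisii spores/μL, with compound pinned to 100 μM or 40 μM in 1% DMSO. Plates were shaken at 21°C for 6 days; worms were then Rose Bengal-stained, flatbed-scanned and counted with WorMachine, each compound and dose tested three times. Progeny production is given as a percentage of the spore-free vehicle control, averaged across replicates.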
row,Compound,progeny production
1,CNc1nc(=O)[nH]cc1F,2.97 ± 1.7%
2,CC(C)(C)c1ccc(Oc2ccc(N)cc2)cc1,3.17 ± 1.1%
3,Cc1[nH]c2ccccc2c1CCNCc1ccc(/C=C/C(=O)NO)cc1,6.83 ± 2.5%
4,COc1ccc(-n2cnc3cc(NCc4ccco4)ccc32)cc1,10 ± 2.1%
5,C[C@H](NC(=O)C(=O)Nc1ccccc1C(C)(C)C)C(=O)N[C@@H](CC(=O)O)C(=O)COc1c(F)c(F)cc(F)c1F,5.12 ± 0.88%
6,CO[C@@]1(NC(=O)Cc2cccs2)C(=O)N2C(C(=O)O)=C(COC(N)=O)CS[C@@H]21,8.96 ± 2.4%
7,Cc1ncc([N+](=O)[O-])n1CC(O)CN1CCOCC1 (centres undefined),9.17 ± 4.5%
8,CC1(C)[C@H](C(=O)O)N2C(=O)C[C@H]2S1(=O)=O,4.44 ± 0.8%
9,CCCCN1C[C@H](O)[C@@H](O)[C@H](O)[C@H]1CO,4.97 ± 3.5%
10,CN(C)CC(=O)Nc1ccc2[nH]c(=O)c3ccccc3c2c1,3.86 ± 0.4%
11,NC(=O)[C@@H]1CC[C@@H]2CN1C(=O)N2OS(=O)(=O)O,8.69 ± 1.4%
12,C[C@@H](NC(=O)c1ccccc1-c1ccccc1)B(O)O,3.09 ± 1.4%
13,Cc1nc2ccc(Oc3ccccc3)cc2c2c1CCN2CCc1ccccc1,4.79 ± 0.99%
14,O=C(NC(=O)N1CCCc2ccccc21)c1cccc(Cl)c1,2.7 ± 0.83%
15,CCc1ccccc1OCCN1CCCCCC1,7.17 ± 1.6%
16,Cc1nc2ccc(Cl)cc2c(-c2ccccc2)c1CC(=O)O,6.84 ± 5.6%
17,CC(=O)NC[C@H]1CN(c2ccc(N3CCSCC3)c(F)c2)C(=O)O1,6.06 ± 3.1%
18,Nc1nnc(-c2ccc(Cl)cc2)s1,5.44 ± 1.4%
19,Nc1nc(O)c(Br)c(-c2cccc(Cl)c2)n1,4.12 ± 0.52%
20,COC(=O)Nc1nc2c(C)cccc2[nH]1,13.8 ± 1.7%

row,Compound,progeny production
1,O[C@@](Cn1cnnn1)(c1ccc(F)cc1F)C(F)(F)c1ccc(-c2ccc(OCC(F)(F)F)cc2)cn1,3.9 ± 1.3%
2,O=C(NN1C(=O)[C@@H]2[C@@H]3C=C[C@@H]([C@H]4C[C@@H]34)[C@@H]2C1=O)c1ccc(C(F)(F)F)cc1,3.22 ± 1.3%
3,O=C(NCCN1CCCCC1)c1cccc(C(F)(F)F)c1,5.09 ± 1.5%
4,O=c1cc(NCCCN[C@@H]2CCOc3c(Br)cc(Br)cc32)[nH]c2ccsc12,5.52 ± 2.9%
5,OB1OCc2cc(Cl)ccc21,4.68 ± 1.6%
6,CC1=C(/C=C/C(C)=C/C=C/C(C)=C/C(=O)Nc2ccc(O)cc2)C(C)(C)CCC1,3.02 ± 2.2%
7,O=c1oc2ccc(Br)cc2cc1CSc1ncc[nH]1,6.6 ± 2.9%
8,CC(Cc1ccccc1)C(=O)Nc1ccc(Cl)cc1C(=O)O (centres undefined),7.65 ± 4.2%
9,CC(C)(C)c1cc(C(=O)/C(C#N)=N/Nc2cccc(Cl)c2)no1,4.44 ± 0.8%
10,Oc1cccc(C(Nc2nccs2)c2ccc3cccnc3c2O)c1 (centres undefined),4.05 ± 2%
11,CC(=O)O[C@H]1C[C@@]2(C)[C@@H](C[C@@H](O)[C@H]3[C@@]4(C)CC[C@@H](O)[C@@H](C)[C@@H]4CC[C@@]32C)/C1=C(\CCC=C(C)C)C(=O)O,6.24 ± 2.3%
12,N=c1n(CCN2CCCCC2)c2ccccc2n1CC(O)COc1ccc(Cl)cc1Cl (centres undefined),5.53 ± 1.7%
13,COc1ccc(NC(=O)c2cc3ccccn3n2)cc1,9 ± 5.7%
14,O=C1NC(=O)C(Br)=C1Br,12.2 ± 12%
15,COc1ccc2nc(-c3ccccc3)cc(O)c2c1,10.7 ± 7.9%
16,Cc1cc(C)n(O)c(=O)c1,1.95 ± 0.44%
17,Oc1cc(-c2cccc3ccccc23)[nH]n1,2.92 ± 0.16%
18,Nc1nc(F)nc2c1ncn2[C@H]1O[C@@H](CO)[C@H](O)[C@@H]1O,2.33 ± 1%
19,COC(=O)Nc1nc2cc([S+]([O-])c3ccccc3)ccc2[nH]1 (centres undefined),6.27 ± 3.5%
